# Reference: PubChem BioAssay (Tox21)
# Inconclusive results are not listed. A call without a number means that no potency is given here. Unmarked numbers belong to inactive results. Calls of active or inactive are those of the source. Unless noted, calls come from the whole dose curve; as a rule, active = well fitted curve in the direction sought with a large enough effect in the repeat runs; inconclusive = weak or mixed curves; inactive = no such curve, though single readings can be large; an effect the other way counts as inactive or inconclusive.
# Assays:
# [1] = qHTS assay to identify small molecule agonists of the vitamin D receptor (VDR) signaling pathway - cell viability counter screen (AID 743224); note: series mostly up to about 63 µM; nearly all actives have a fitted effect of over 50% in size
# Outline: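 Compounds were pin-transferred onto VDR-bla cells plated 4 h earlier; following 16 h incubation at 37C, cell viability was quantified by CellTiter-Glo luminescence after 30 min at room temperature.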
# [2] = qHTS assay to identify small molecule antagonists of the vitamin D receptor (VDR) signaling pathway - cell viability counter screen (AID 743225); note: nearly all actives have a fitted effect of over 50% in size
# Outline: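 Read-out: CellTiter-Glo luminescence measured 30 min after reagent addition at room temperature. Cells were VDR-bla HEK 293T exposed 16 h at 37C, 5% CO2, to compound with 3 nM final calcitriol agonist.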
# [3] = qHTS assay to identify small molecule agonists of the NFkB signaling pathway (AID 1159509; active = well fitted curve in the direction sought with a large enough effect in the signal ratio in the repeat runs, not every such curve was filed as active; the % refers to the signal ratio; note: series mostly up to about 61 µM)
# Outline: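 Pathway activation was measured in ME-180 cells stably expressing beta-lactamase under NF-kB response element control. Substrate cleavage was read as the 460/530 nm emission shift after 5 hr compound incubation.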
# [4] = qHTS assay to identify small molecule agonists of the NFkB signaling pathway - cell viability counter screen (AID 1159515; calls by dose curve; note: series mostly up to about 61 µM; nearly all actives have a fitted effect of over 55% in size)
# Outline: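 Parallel cytotoxicity counter screen in ME-180 cells carrying an NFkB-response-element beta-lactamase reporter, 2,000 cells/well. Compound exposure lasted 5 hr at 37 C, 5% CO2. Cell viability was quantified by CellTiter-Glo luminescence.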
# [5] = qHTS assay to identify small molecule agonists of the endoplasmic reticulum stress response signaling pathway (AID 1159516; active = well fitted activation curve with a large enough effect in the signal ratio in the repeat runs, not every such curve was filed as active; the % refers to the signal ratio)
# Outline: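 Using a HeLa line with an ESRE-driven beta-lactamase gene, agonist activity was measured by FRET substrate fluorescence (460 and 530 nm emission) after cells were treated with compounds for 5 hr at 37 C and 5% CO2.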
# [6] = qHTS assay to identify small molecule antagonists of the retinoid-related orphan receptor gamma (ROR-gamma) signaling pathway - cell viability counter screen (AID 1159520); note: nearly all actives have a fitted effect of over 50% in size
# Outline: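 Tet-on ROR gamma CHO cells were given compounds for 2 hr, then doxycycline hyclate at 1 uM final, and incubated 16 hr at 37 C. Viability was measured as ATP content by CellTiter-Glo luminescence.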
# [7] = target: Nuclear receptor ROR-gamma (Homo sapiens) (UniProt P51449); assay: qHTS assay to identify small molecule antagonists of the retinoid-related orphan receptor gamma (ROR-gamma) signaling pathway (AID 1159521;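 note: CHO cells with doxycycline inducible ROR-gamma driving an RORE luciferase reporter; top concentration of the series differs between compounds; nearly all actives have a fitted effect of over 50% in size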)
# Outline: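 CHO Tet-on RORγ, RORE-luc reporter. Cpd 2 h pre-incubation, then dox hyclate 1 uM final, 16 h, 37 C/5% CO2. ONE-Glo luminescence; decrease = antagonist.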
# [8] = qHTS assay to identify small molecule agonists of the AP-1 signaling pathway (AID 1159526; calls by dose curve)
# [9] = target: Retinoic acid receptor RXR-alpha (Homo sapiens) (UniProt P19793); assay: qHTS assay to identify small molecule agonists of the RXR signaling pathway (AID 1159527; calls by dose curve; note: nearly all actives have a fitted effect of over 35% in size)
# Outline: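 Read-out: beta-lactamase FRET ratio (405 nm excitation, 460 and 530 nm emission) after 2 hr substrate loading at room temperature. Cells were RXR-alpha-UAS-bla HEK 293T treated with compounds for 16 hr in 2% charcoal-stripped FBS medium.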
# [10] = qHTS assay to identify small molecule agonists of the RXR signaling pathway - cell viability counter screen (AID 1159529)
# Outline: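 HEK 293T RXRa-bla cells, 2% CS-FBS; 5 h settle; cpd 16 h 37 C, 5% CO2; CellTiter-Glo 30 min RT, luminescence. Tetraoctyl ammonium bromide as positive control.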
# [11] = qHTS assay to identify small molecule antagonists of the retinoid acid receptor (RAR) signaling pathway - cell viability counter screen (AID 1159551); note: nearly all actives have a fitted effect of over 35% in size
# Outline: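 ATP-based viability, C3RL4 cells, 6 h at 37 C with 1 uM final retinol co-added after compound; luminescence read 30 min post CellTiter-Glo, RT.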
# [12] = qHTS assay to identify small molecule antagonists of the retinoic acid receptor (RAR) signaling pathway (AID 1159552; note: nearly all actives have a fitted effect of over 50% in size)
# Outline: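 Cells of the C3RL4 line were seeded, incubated overnight, then dosed with compounds in DMSO followed immediately by retinol (1 uM final). Six hours later luciferase detection reagent went in; signal was measured after 30 min at RT.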
# [13] = qHTS assay to identify small molecule agonists of the retinoic acid receptor (RAR) signaling pathway (AID 1159553)
# Outline: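 Quantitative high-throughput format: the Tox21 10K library was tested on C3RL4 RARE-luciferase cells for 6 hr at 37 C and 5% CO2, with luminescence measured after a 30 min room-temperature reagent step.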
# [14] = qHTS assay to identify small molecule antagonists of the estrogen related receptor (ERR) signaling pathway from Tox21 library - cell viability counter screen (AID 1224834); note: nearly all actives have a fitted effect of over 30% in size
# Outline: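 Compounds in DMSO were pinned onto ERR cells that had been incubated for 6 h, and the plates were held at 37 C for 17.5 h. CellTiter-Fluor reagent was then added and fluorescence was measured after 30 min.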
# [15] = target: Luciferin 4-monooxygenase (Photinus pyralis) (UniProt P08659); assay: qHTS assay to identify small molecule inhibitors of firefly luciferase (AID 1224835); note: series mostly up to about 120 µM; nearly all actives have a fitted effect of over 25% in size
# Outline: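 Biochemical qHTS: compounds run as interplate titrations against purified firefly enzyme, with D-luciferin and ATP each at its KM concentration. Light output recorded by CCD imaging.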
# [16] = qHTS assay to identify small molecule agonists of the constitutive androstane receptor (CAR) signaling pathway - cell viability counter screen (AID 1224836); note: series mostly up to about 92 µM; nearly all actives have a fitted effect of over 45% in size
# Outline: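 HepG2-CYP2B6-hCAR, 2500 cells/well, 4 h pre-incubation; cpd 15 conc + PK11195 0.75 uM final; 23 h, 37 C/5% CO2; CellTiter-Fluor, fluorescence.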
# [17] = qHTS assay to identify small molecule antagonists of the constitutive androstane receptor (CAR) signaling pathway - cell viability counter screen (AID 1224837); note: series mostly up to about 92 µM; nearly all actives have a fitted effect of over 45% in size
# Outline: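 Cells are seeded, rested 4 hr at 37 C/5% CO2, dosed with compound (15-point series) and 50 nM CITCO, incubated a further 23 hr, and then CellTiter-Fluor reagent is added before fluorescence is read. The line is HepG2 with stable hCAR and CYP2B6-2.2kb.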
# [18] = target: Nuclear receptor subfamily 1 group I member 3 (Homo sapiens) (UniProt Q14994); assay: qHTS assay to identify small molecule antagonists of the constitutive androstane receptor (CAR) signaling pathway (AID 1224838);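 note: HepG2 cells stably expressing hCAR with CYP2B6 luciferase reporter stimulated by CITCO; nearly all actives have a fitted effect of over 40% in size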; note: potency is the fitted concentration of half-maximal effect
# Outline: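 Luminescence from a CYP2B6-2.2kb promoter reporter in hCAR-expressing HepG2 cells reflects CAR signaling. Cells received compounds at 15 concentrations and 50 nM CITCO (final), then incubated 24 h at 37 C/5% CO2.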
# [19] = qHTS assay to identify small molecule agonists of the AP-1 signaling pathway - cell viability counter screen (AID 1159525; calls by dose curve; note: nearly all actives have a fitted effect of over 55% in size)
# Outline: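 Same-well cytotoxicity counter screen of the Tox21 10K library in ME-180 cells. The readout is ATP-dependent luminescence after 5 h compound treatment. Data are normalised to DMSO and tetra n-octyl ammonium bromide controls.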
# Sequence of Luciferin 4-monooxygenase (Photinus pyralis) (P08659 whole entry, looked up): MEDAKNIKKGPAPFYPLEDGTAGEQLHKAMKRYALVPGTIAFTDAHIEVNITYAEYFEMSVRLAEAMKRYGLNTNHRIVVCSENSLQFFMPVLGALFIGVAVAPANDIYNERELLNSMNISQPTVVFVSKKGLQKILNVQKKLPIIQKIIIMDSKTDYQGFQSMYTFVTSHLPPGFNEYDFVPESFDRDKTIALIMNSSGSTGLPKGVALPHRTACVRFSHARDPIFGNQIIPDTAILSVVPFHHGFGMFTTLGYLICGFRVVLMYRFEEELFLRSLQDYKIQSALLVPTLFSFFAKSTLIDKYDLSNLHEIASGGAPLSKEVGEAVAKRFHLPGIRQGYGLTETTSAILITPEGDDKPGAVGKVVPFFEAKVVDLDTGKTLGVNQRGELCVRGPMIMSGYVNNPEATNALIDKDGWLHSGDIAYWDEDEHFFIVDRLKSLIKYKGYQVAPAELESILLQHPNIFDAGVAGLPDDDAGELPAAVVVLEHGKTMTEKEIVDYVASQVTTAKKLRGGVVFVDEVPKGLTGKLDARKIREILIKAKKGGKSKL
# Sequence of Nuclear receptor subfamily 1 group I member 3 (Homo sapiens) (Q14994 whole entry, looked up): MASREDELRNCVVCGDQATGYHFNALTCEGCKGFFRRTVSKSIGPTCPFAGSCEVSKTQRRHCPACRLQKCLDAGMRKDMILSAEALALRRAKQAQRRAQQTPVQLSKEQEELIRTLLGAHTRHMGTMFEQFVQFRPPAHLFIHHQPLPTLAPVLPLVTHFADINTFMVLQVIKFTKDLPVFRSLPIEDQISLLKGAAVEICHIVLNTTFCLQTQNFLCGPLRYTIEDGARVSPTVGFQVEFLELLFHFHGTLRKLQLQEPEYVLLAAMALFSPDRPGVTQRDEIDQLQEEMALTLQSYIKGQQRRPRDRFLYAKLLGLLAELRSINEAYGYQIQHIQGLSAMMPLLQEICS
# Sequence of Retinoic acid receptor RXR-alpha (Homo sapiens) (P19793 whole entry, looked up): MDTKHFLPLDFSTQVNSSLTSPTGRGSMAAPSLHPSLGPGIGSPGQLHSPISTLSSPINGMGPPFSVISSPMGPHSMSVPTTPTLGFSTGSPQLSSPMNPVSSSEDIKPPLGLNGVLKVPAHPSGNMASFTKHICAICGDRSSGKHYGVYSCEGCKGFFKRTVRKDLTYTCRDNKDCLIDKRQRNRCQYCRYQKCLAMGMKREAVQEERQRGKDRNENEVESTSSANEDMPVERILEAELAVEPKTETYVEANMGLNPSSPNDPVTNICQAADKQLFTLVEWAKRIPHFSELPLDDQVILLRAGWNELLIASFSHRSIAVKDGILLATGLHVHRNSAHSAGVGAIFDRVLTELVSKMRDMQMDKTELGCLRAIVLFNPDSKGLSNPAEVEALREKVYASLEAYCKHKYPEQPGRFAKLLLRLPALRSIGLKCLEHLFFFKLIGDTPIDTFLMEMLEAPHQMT
smiles,measurement,setting,value
CCN1CCCC1CN (stereo unspecified),outcome,[1],inactive
same,outcome,[2],inactive
same,outcome,[3],inactive
same,outcome,[4],inactive
same,outcome,[5],inactive
same,outcome,[6],inactive
same,outcome,[7],inactive
same,outcome,[8],inactive
same,Potency,[9],inactive
same,outcome,[10],inactive
same,outcome,[11],inactive
same,outcome,[12],inactive
same,Potency,[13],inactive
same,outcome,[14],inactive
same,Potency,[15],inactive
same,outcome,[16],inactive
same,outcome,[17],inactive
same,Potency,[18],inactive
CC(C)CO,outcome,[1],inactive
same,outcome,[2],inactive
same,outcome,[3],inactive
same,outcome,[4],inactive
same,outcome,[5],inactive
same,outcome,[6],inactive
same,outcome,[7],inactive
same,outcome,[19],inactive
same,outcome,[8],inactive
same,Potency,[9],inactive
same,outcome,[10],inactive
same,outcome,[11],inactive
same,outcome,[12],inactive
same,Potency,[13],inactive
same,outcome,[14],inactive
same,Potency,[15],inactive
same,outcome,[16],inactive
same,outcome,[17],inactive
same,Potency,[18],inactive
CC(=O)OC1CCCCC1C(C)(C)C (stereo unspecified),outcome,[1],inactive
same,outcome,[2],inactive
same,outcome,[3],inactive
same,outcome,[4],inactive
same,outcome,[5],inactive
same,outcome,[6],inactive
same,outcome,[7],inactive
same,outcome,[19],inactive
same,outcome,[8],inactive
same,Potency,[9],inactive
same,outcome,[10],inactive
same,outcome,[11],inactive
same,outcome,[12],inactive
same,Potency,[13],inactive
same,outcome,[14],inactive
same,Potency,[15],inactive
same,outcome,[16],inactive
same,Potency,[18],inactive
O=C1c2ccccc2C(=O)c2cc(Cl)ccc21,"activity change, negative = cytotoxicity",[1],-4.49% [at 5.95 µM]
same,"viability change, negative = cytotoxic",[2],-4.02% [at 6.95 µM]
same,activation,[3],-0.467% [at 6.95 µM]
same,"activity, negative = cytotoxic",[4],13.9% [at 6.95 µM]
same,activation,[5],0.175% [at 6.95 µM]
same,"activity, negative = cytotoxicity",[6],5.88% [at 8.39 µM]
same,"activity change, negative = inhibition",[7],38.6% [at 8.39 µM]
same,"viability change, negative = cytotoxic",[19],1.45% [at 6.97 µM]
same,activation,[8],-9.9% [at 6.97 µM]
same,activation,[9],2.02% [at 6.98 µM]
same,"activity change, negative = cytotoxicity",[10],5.38% [at 6.97 µM]
same,"activity change, negative = cytotoxicity",[11],3.77% [at 8.39 µM]
same,"activity, negative = inhibition",[12],30% [at 8.39 µM]
same,activation,[13],2.57% [at 8.36 µM]
same,"viability change, negative = cytotoxic",[14],1.32% [at 8.39 µM]
same,"activity change, negative = inhibition",[15],0.579% [at 10.5 µM]
same,"viability change, negative = cytotoxic",[16],-1.2% [at 8.39 µM]
same,"activity change, negative = cytotoxicity",[17],2.26% [at 8.39 µM]
same,"activity, negative = inhibition",[18],54.9% [at 8.39 µM]
CC1CCc2c(N3CCC(O)CC3)c(F)cc3c(=O)c(C(=O)O)cn1c23 (stereo unspecified),outcome,[1],inactive
same,outcome,[2],inactive
same,outcome,[3],inactive
same,outcome,[4],inactive
same,outcome,[5],inactive
same,outcome,[6],inactive
same,outcome,[7],inactive
same,outcome,[19],inactive
same,outcome,[8],inactive
same,Potency,[9],inactive
same,outcome,[10],inactive
same,outcome,[11],inactive
same,outcome,[12],inactive
same,Potency,[13],inactive
same,outcome,[14],inactive
same,Potency,[15],inactive
same,outcome,[16],inactive
same,outcome,[17],inactive
same,Potency,[18],23.7 µM (active)
CCCCCCCCCCCCCCCCCC#N,outcome,[1],inactive
same,outcome,[2],inactive
same,outcome,[3],inactive
same,outcome,[4],inactive
same,outcome,[5],inactive
same,outcome,[6],inactive
same,outcome,[7],inactive
same,outcome,[19],inactive
same,outcome,[8],inactive
same,Potency,[9],inactive
same,outcome,[10],inactive
same,outcome,[11],inactive
same,outcome,[12],inactive
same,Potency,[13],inactive
same,outcome,[14],inactive
same,Potency,[15],inactive
same,outcome,[17],inactive
same,Potency,[18],inactive
